Assay results from the supplement of paper PMC10849652.
Targets with a hit are over-represented here; the source holds about 8,800 in all. About 0.5% of all pairs of compound and target were hits.

Tests used:
Assay in all cases: log2 fold change, soluble protein after heating vs DMSO (PISA); higher = thermal stabilisation; K562 lysate, 10 uM; active = over 0.2 and 3.5 SD of the protein, either way, in both replicates (recomputed)
[1] = compound: CCCS(=O)(=O)Nc1ccc(F)c(C(=O)c2c[nH]c3ncc(-c4ccc(Cl)cc4)cc23)c1F [vemurafenib]
Method in brief: (§1)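 Values give the log-two fold change in thermal stability against solvent controls, from duplicates. Crude K562 extract at 1 mg/mL protein, made by dounce homogenisation in PBS pH 7.4 with 1 mM MgCl2, was treated with 10 μM compound for 30 min. After 3 min heating across 48°C-58°C, aliquots were pooled, adjusted to 0.5% NP-40 at 4°C and centrifuged at 21,000xg for 90 min. The supernatant was measured by TMTpro 16plex LC-MS/MS with channel sums equalised.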

[2] = compound: CCCS(=O)(=O)Nc1ccc(F)c(C(=O)c2c[nH]c3ncc(Cl)cc23)c1F
Method in brief: as §1

[3] = compound: CCN(CCCOc1ccc2c(Nc3cc(CC(=O)Nc4cccc(F)c4)[nH]n3)ncnc2c1)CCOP(=O)(O)O [barasertib]
Method in brief: as §1

[4] = compound: CC[C@@H]1C(=O)N(C)c2cnc(Nc3ccc(C(=O)NC4CCN(C)CC4)cc3OC)nc2N1C1CCCC1
Method in brief: as §1

[5] = compound: CC[C@@H]1C(=O)N(C)c2cnc(Nc3ccc(C(=O)N[C@H]4CC[C@H](N5CCN(CC6CC6)CC5)CC4)cc3OC)nc2N1C(C)C [volasertib]
Method in brief: as §1

[6] = compound: CCn1c(C(=O)N(C2CC2)C2CC2)cc2c3c(ncn3C)c(Nc3cc(C)n(C)n3)nc21
Method in brief: as §1

[7] = compound: CCn1cc(-c2ccnc3[nH]c(-c4cccc(CN(C)C)c4)cc23)c(-c2ccc(NC(=O)N(C)C)cc2)n1
Method in brief: as §1

[8] = compound: CN1CCC(CNc2ccc3ncc(-c4cccc(OC(F)(F)F)c4)n3n2)CC1
Method in brief: as §1

[9] = compound: CN1CCN(CCOc2cc(OC3CCOCC3)c3c(Nc4c(Cl)ccc5c4OCO5)ncnc3c2)CC1 [saracatinib]
Method in brief: as §1

[10] = compound: CN1CCN(c2nc(C3=C(c4c[nH]c5ccccc45)C(=O)NC3=O)c3ccccc3n2)CC1 [sotrastaurin]
Method in brief: as §1

[11] = compound: CN1CC[C@H](c2c(O)cc(O)c3c(=O)cc(-c4ccccc4Cl)oc23)[C@H](O)C1 [alvocidib]
Method in brief: as §1

[12] = compound: CN1CCc2c(c3ccccc3n2Cc2ccc(C(=O)NO)cc2)C1 [Tubastatin A]
Method in brief: as §1

[13] = compound: CNC(=O)C1=CC=CC=C1NC2=NC(=NC=C2Cl)NC3=C(C=C(C=C3)N4CCOCC4)OC
Method in brief: as §1

[14] = compound: CNC(=O)c1ccc(Nc2ncc(C(F)(F)F)c(NCc3nccnc3N(C)S(C)(=O)=O)n2)cc1 [defactinib]
Method in brief: as §1

[15] = compound: CNc1nc(-c2ccc3c(N)n[nH]c3c2)cc(N2C[C@@H](C(=O)NC3CCCCC3)CC[C@H]2C)n1
Method in brief: as §1

[16] = compound: COC(=O)N[C@@H](C)CNc1nccc(-c2cn(C(C)C)nc2-c2cc(Cl)cc(NS(C)(=O)=O)c2F)n1 [encorafenib]
Method in brief: as §1

[17] = compound: COC(=O)[C@H](CCSC)NC(=O)C1=C(C=C(C=C1)NC[C@H](CS)N)C2=CC=CC=C2
Method in brief: as §1

[18] = compound: COc1cc(Nc2ncc3c(n2)-c2ccc(Cl)cc2C(c2c(F)cccc2OC)=NC3)ccc1C(=O)O [alisertib]
Method in brief: as §1

[19] = compound: COc1cc2nc(-c3cc(F)ccc3O)nc(N[C@@H]3CNC[C@H]3C(C)(C)O)c2cc1OC
Method in brief: as §1

[20] = compound: COc1cc2ncnc(Nc3ccc(F)c(Cl)c3)c2cc1OCCCN1CCOCC1 [gefitinib]
Method in brief: as §1

Measured: log2 fold change

ZNF598 isoform 3 (UniProt Q86UK7)
Sequence of UniProt Q86UK7 (Q86UK7 whole entry, looked up): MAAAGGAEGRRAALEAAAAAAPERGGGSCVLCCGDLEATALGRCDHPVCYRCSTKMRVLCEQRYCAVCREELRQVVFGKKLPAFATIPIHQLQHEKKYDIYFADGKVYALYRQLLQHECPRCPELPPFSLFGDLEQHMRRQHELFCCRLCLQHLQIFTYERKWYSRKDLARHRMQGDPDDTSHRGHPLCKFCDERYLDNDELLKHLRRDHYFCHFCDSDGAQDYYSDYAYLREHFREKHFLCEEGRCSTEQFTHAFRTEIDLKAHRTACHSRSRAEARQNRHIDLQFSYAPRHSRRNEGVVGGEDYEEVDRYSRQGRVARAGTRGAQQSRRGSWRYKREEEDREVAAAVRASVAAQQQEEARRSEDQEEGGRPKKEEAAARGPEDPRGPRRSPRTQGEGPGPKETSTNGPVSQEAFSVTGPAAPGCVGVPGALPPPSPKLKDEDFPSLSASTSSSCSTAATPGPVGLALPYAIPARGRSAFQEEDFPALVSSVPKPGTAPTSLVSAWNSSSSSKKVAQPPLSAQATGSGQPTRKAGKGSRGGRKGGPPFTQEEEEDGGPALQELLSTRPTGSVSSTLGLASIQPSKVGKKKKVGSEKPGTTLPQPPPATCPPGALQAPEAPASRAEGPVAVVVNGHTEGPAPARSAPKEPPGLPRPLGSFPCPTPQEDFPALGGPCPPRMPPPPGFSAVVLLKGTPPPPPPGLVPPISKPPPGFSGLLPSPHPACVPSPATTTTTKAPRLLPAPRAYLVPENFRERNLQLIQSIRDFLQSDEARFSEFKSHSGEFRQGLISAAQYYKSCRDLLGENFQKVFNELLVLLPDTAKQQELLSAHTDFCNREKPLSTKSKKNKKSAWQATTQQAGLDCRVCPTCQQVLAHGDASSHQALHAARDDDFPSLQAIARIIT
inactive: [1] 0.022 | [2] 0.036 | [3] 0.019 | [4] 0.067 | [5] -0.032 | [6] 0.017 | [7] -0.011 | [8] 0.001 | [9] -0.008 | [10] 0.014 | [11] -0.01 | [12] -0.095 | [13] 0.025 | [14] 0.004 | [15] 0.015 | [16] 0.004 | [17] -0.039 | [18] 0.009 | [19] 0.012 | [20] 0.007

VPS11 (UniProt Q9H270)
Sequence of UniProt Q9H270 (Q9H270 whole entry, looked up): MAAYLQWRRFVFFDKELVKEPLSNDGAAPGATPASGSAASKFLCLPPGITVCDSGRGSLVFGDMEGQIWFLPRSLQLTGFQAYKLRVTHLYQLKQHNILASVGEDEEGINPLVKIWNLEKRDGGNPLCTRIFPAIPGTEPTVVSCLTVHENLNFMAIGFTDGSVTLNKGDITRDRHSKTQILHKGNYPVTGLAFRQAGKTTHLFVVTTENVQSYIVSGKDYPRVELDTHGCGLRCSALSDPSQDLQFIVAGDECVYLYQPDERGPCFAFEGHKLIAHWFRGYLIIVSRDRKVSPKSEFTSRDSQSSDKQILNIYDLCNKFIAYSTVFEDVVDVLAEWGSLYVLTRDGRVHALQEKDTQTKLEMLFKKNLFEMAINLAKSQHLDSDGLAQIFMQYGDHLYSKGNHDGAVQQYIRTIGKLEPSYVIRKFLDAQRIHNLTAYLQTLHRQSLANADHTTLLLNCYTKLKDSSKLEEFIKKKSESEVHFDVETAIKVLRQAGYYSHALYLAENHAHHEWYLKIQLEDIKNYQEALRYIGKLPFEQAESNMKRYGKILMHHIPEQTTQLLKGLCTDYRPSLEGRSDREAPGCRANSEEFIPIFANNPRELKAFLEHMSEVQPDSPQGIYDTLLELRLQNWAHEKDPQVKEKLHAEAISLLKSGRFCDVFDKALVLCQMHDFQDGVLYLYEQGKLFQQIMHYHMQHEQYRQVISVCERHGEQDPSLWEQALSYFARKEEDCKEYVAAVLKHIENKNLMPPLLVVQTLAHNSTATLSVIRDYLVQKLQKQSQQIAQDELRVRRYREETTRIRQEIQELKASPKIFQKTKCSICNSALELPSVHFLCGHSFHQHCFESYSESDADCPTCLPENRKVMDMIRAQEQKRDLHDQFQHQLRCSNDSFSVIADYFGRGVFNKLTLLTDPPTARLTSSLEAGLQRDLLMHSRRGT
inactive: [1] -0.002 | [2] 0.034 | [3] 0.013 | [4] -0.033 | [5] -0.038 | [6] 0.015 | [7] -0.051 | [8] -0.007 | [9] 0.039 | [10] 0.019 | [11] 0.039 | [12] -0.113 | [13] 0.023 | [14] 0.022 | [15] -0.026 | [16] 0.016 | [17] -0.096 | [18] 0.002 | [19] 0.019 | [20] -0.007

VRK2 (UniProt Q86Y07)
Sequence of UniProt Q86Y07 (Q86Y07 whole entry, looked up): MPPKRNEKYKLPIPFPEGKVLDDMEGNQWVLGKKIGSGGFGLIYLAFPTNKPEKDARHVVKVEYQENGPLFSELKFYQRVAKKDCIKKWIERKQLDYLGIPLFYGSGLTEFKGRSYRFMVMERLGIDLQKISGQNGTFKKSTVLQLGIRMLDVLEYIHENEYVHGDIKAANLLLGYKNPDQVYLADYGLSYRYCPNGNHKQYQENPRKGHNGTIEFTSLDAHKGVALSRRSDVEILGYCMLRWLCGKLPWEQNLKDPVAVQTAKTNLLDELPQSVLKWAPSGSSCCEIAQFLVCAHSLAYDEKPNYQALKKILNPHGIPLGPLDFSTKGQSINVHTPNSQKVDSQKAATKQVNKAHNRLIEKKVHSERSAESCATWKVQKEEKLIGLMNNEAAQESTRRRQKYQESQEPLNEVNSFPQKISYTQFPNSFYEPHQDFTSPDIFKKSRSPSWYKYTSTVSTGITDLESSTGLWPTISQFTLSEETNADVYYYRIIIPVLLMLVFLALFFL
inactive: [1] 0.113 | [2] 0.148 | [3] 0.048 | [4] -0.032 | [5] -0.008 | [6] 0.01 | [7] -0.104 | [8] 0.182 | [9] -0.022 | [10] 0.151 | [12] -0.017 | [13] 0.067 | [14] 0.156 | [15] -0.044 | [16] -0.068 | [17] 0.032 | [18] -0.033 | [19] 0.008 | [20] -0.08
active: [11] 0.503

XPOT (UniProt O43592)
inactive: [1] -0.023 | [2] 0.014 | [3] 0.011 | [4] -0.097 | [5] -0.047 | [6] 0.036 | [7] -0.065 | [8] -0.001 | [9] -0.005 | [10] 0.002 | [11] 0.004 | [12] -0.133 | [13] -0.004 | [14] 0.011 | [15] -0.042 | [16] 0.005 | [17] -0.094 | [18] 0 | [19] 0.005 | [20] 0.01

WDR7 (UniProt Q9Y4E6)
inactive: [1] -0.005 | [2] -0.035 | [3] -0.019 | [4] -0.041 | [5] -0.057 | [6] 0.029 | [7] -0.007 | [8] 0.047 | [9] -0.018 | [10] 0.01 | [11] -0.008 | [12] 0.008 | [13] 0 | [14] -0.025 | [15] 0.026 | [16] 0.092 | [17] -0.055 | [18] -0.007 | [19] -0.01 | [20] -0.025

ZC3H13 (UniProt Q5T200)
active: [18] -0.362
inactive: [1] -0.027 | [2] -0.037 | [3] -0.045 | [4] 0.036 | [5] -0.013 | [6] -0.031 | [7] 0.033 | [8] 0 | [9] -0.046 | [10] 0.222 | [11] -0.063 | [12] 0.063 | [13] -0.073 | [14] 0.088 | [15] -0.028 | [16] -0.069 | [17] 0.021 | [19] 0.016 | [20] -0.077

VCPIP1 (UniProt Q96JH7)
Sequence of UniProt Q96JH7 (Q96JH7 whole entry, looked up): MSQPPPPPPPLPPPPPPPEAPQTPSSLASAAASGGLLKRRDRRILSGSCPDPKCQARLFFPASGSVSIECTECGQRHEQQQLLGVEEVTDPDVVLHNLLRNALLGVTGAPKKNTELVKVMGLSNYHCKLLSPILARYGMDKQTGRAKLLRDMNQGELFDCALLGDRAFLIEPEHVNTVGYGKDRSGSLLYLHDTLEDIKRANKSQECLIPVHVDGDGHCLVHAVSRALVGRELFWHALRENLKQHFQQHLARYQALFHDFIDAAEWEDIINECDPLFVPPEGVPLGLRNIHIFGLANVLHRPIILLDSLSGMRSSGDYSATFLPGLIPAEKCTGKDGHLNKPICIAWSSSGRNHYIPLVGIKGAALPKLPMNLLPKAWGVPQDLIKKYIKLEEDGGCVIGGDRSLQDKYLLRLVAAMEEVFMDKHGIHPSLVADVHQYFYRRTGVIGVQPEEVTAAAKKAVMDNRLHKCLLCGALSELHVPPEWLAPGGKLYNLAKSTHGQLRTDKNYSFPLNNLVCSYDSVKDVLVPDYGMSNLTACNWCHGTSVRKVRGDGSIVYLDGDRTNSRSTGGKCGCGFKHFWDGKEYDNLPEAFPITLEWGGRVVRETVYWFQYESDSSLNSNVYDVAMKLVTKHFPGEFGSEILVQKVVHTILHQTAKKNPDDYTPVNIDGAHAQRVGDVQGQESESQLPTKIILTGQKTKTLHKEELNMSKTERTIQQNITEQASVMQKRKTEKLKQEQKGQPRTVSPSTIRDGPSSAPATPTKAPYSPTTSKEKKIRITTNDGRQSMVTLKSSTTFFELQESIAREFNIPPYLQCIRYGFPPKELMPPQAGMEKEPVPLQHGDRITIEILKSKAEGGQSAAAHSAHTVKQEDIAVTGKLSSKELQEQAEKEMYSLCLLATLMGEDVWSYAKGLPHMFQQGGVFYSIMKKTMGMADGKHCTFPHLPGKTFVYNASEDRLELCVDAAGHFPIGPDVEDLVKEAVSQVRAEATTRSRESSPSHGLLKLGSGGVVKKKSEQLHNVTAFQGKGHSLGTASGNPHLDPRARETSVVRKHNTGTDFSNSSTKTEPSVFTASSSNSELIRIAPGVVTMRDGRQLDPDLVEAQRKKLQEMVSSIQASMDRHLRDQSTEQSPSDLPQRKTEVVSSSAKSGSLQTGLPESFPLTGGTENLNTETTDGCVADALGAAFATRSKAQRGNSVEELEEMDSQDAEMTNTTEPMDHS
inactive: [1] 0.008 | [2] -0.04 | [3] 0.051 | [4] -0.006 | [5] -0.047 | [6] 0.011 | [7] -0.12 | [8] 0.049 | [9] -0.03 | [10] 0.035 | [11] -0.049 | [12] -0.026 | [13] -0.01 | [14] 0.022 | [15] 0.113 | [16] 0.005 | [17] 0.141 | [18] 0.003 | [19] -0.006 | [20] -0.04

WRN (UniProt Q14191)
Sequence of UniProt Q14191 (Q14191 whole entry, looked up): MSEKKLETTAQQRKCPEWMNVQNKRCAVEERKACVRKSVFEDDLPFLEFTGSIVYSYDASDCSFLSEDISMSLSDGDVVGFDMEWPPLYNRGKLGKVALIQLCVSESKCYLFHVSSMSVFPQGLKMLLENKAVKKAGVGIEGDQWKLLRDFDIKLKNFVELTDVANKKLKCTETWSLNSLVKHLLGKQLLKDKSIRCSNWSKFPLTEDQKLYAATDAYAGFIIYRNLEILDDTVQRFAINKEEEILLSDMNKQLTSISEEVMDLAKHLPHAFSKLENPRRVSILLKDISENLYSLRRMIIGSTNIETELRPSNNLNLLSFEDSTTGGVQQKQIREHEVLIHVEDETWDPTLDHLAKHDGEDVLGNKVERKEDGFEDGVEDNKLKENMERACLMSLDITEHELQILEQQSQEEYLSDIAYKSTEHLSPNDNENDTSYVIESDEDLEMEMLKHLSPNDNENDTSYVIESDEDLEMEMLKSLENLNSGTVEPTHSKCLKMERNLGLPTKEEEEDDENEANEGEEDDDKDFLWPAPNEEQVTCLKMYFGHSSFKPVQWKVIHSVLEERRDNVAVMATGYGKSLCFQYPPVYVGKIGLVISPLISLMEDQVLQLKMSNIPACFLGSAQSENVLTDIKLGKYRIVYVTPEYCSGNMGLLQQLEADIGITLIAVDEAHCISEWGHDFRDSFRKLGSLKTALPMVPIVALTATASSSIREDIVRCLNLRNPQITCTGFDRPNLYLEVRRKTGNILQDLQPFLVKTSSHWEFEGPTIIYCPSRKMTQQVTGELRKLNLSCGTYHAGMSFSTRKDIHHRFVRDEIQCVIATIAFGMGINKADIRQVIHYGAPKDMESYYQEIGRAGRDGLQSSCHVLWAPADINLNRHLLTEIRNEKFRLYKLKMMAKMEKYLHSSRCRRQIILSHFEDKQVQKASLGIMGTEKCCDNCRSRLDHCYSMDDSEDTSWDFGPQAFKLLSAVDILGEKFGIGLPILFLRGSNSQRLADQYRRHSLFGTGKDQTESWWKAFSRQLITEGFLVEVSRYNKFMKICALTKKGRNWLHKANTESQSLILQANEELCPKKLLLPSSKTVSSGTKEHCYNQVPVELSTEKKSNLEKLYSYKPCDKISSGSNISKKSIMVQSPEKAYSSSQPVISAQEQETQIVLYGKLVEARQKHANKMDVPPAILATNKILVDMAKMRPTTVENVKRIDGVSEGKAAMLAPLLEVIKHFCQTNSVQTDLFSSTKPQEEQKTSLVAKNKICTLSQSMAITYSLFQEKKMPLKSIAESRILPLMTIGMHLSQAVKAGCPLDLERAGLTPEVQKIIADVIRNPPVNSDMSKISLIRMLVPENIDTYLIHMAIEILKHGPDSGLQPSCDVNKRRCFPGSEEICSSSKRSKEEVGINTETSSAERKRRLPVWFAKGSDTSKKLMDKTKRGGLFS
inactive: [1] -0.032 | [2] -0.065 | [3] 0.026 | [4] -0.032 | [5] 0.007 | [6] 0.053 | [7] -0.052 | [8] 0.022 | [9] 0.008 | [10] 0.031 | [11] -0.029 | [12] -0.071 | [13] -0.007 | [14] 0.023 | [15] -0.025 | [16] 0.016 | [17] -0.013 | [18] -0.037 | [19] 0 | [20] 0.047
